Results filed as inconclusive are left out. Unmarked numbers belong to inactive results. Calls come from the whole dose curve; as a rule, active = well fitted cell-killing curve with a large enough effect; inconclusive = small, poorly fitted or top-dose-only effect, or effect the other way; inactive = flat fitted curve, though single readings scatter.
Experiment: S16 Schwann cell viability assay (CellTiter-Glo assay) (AID 624031);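 note: cellular ATP luminescence as a viability measure; nearly all actives have a fitted effect of over 70% in size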
Conditions: S16 rat Schwann cells viability, 24 h; series mostly up to 57.5 µM; activity change, negative = cytotoxicity: at the top concentration
Description: Charcot-Marie-Tooth-Association [CMTA]
National Center for Advancing Translational Sciences [NCATS]
Charcot-Marie-Tooth (CMT) disease was first characterized by Jean-Martin Charcot and Pierre Marie in France and, independently, by Howard Henry Tooth in England in 1886. CMT is one of the most common inherited neurological diseases, affecting approximately 1 in 2,500 Americans. […] The most prevalent type of CMT is known as CMT1A and caused by a duplication of the PMP22 gene which leads to over-expression of this protein. PMP22 is a glycosylated intrinsic membrane protein accounting for 2-5% of the myelin protein content, and its over-expression results in demyelination and subsequently axonal loss.
A pair of cellular transcription-based assays was developed in the S16 rat Schwann cell lines (Hai, M., et al., 2002) stably transfected with orthogonal reporters - firefly luciferase (Fluc) and beta-lactamase (beta-Lac) - whose expression is driven by an intronic regulatory element of the PMP22 gene (Jones, E.A., et al., 2011) to recapitulate endogenous expression of PMP22. A comprehensive library of approved drugs, the NCGC Pharmaceutical Collection (Huang, R., et al., 2011), was screened in the cross-validating platform of the orthogonal reporter assays to identify drug modulators inhibitory towards PMP22 expression.
A set of counter-screens was devised to address non-specific activity of the library. An ATP-dependent CellTiter-Glo assay (developed by Promega Corp) was utilized to control cell viability. In addition, biochemical Fluc enzyme assay was performed to assess direct inhibition of the Fluc enzymatic activity.
Hai, M., Muja, N., DeVries, G.H., Quarles, R.H. and Patel, P.I. Comparative analysis of Schwann cell lines as model systems for myelin gene transcription studies. J Neurosci Res, 2002. 69(4): pp 497-508
Huang, R., Southall, N., Wang, Y., Yasgar A., Shinn P., Jadhav, A. , Nguyen, D.-T. and Austin, C.P., The NCGC pharmaceutical collection: a comprehensive resource of clinically approved drugs enabling repurposing and chemical genomics. Sci Transl Med, 2011. 3(80): p. 80ps16.
Native S16 cells were seeded in white solid-bottom 1536 well plates at between 500-750 cells/6uL in DMEM medium containing 10% FBS, w/o phenol red. After overnight incubation at 37 degree Celsius/5% C02, 23 nL of compounds or DMSO were delivered to each well using a pin tool, followed by 24h-incubation at 37 degree Celsius/5% C02. Then one volume of CellTiter-Glo assay reagent (Promega) was added to each well for cell viability measured by a ViewLux plate reader (PerkinElmer). The % activity was determined by normalizing to the average readings from wells containing no cells relative to DMSO-treated cells (0% Activity). The concentration-effect curves were then classified based on curve quality (r2), response magnitude and degree of measured activity.

Row | SMILES | activity change, negative = cytotoxicity
1 | C[C@H]1COc2c(C3(N)CC3)c(F)cc3c(=O)c(C(=O)O)cn1c23 | 1.17%
2 | Cc1cc(C)nc(NS(=O)(=O)c2ccc(N)cc2)n1 | -10.8%
3 | FC(F)(F)C(Cl)Br (stereo not given) | -0.879%
4 | COC(=O)c1cccnc1 | 3.18%
5 | Cc1ccc(S(=O)(=O)NC(=O)NC2CCCCC2)cc1 | -27.2%
6 | CC(=O)Nc1ccc(C(=O)O)cc1 | 8.38%
7 | Cc1c(N(C)C)c(=O)n(-c2ccccc2)n1C | -3.45%
8 | CCCC(O)C(CC)CO (stereo not given) | 5.3%
9 | CC(=O)Nc1ccc(OCCOCCOc2ccc(NC(C)=O)cc2)cc1 | -20.6%
10 | CCCCCCCCCCCCCCCCCCO | 7.27%
11 | CCS(=O)(=O)CCn1c([N+](=O)[O-])cnc1C | -12.3% [at 25.7 µM]
12 | CC(C)CCOC(=O)c1ccc(N(C)C)cc1 | -0.546%
13 | O=C(c1ccccc1)C(O)c1ccccc1 (stereo not given) | 10.1%
14 | COc1ccc(C(=O)NCc2ccc(OCCN(C)C)cc2)cc1OC | -20.2%
15 | CCCOC(=O)c1ccc(N)cc1 | -12.7%
16 | Nc1ncnc(Nc2ccccc2)n1 | 8.13%
17 | CCc1cccc(CC)c1NC(=O)CN(CC(=O)O)CC(=O)O | 13.9% [at 25.7 µM]
18 | CCCCCCCC(=O)OCC(COC(=O)CCCCCCC)OC(=O)CCCCCCC | 1.12%
19 | Cc1ccc(S(=O)(=O)NC(=O)NC2CCCCCCC2)cc1 | 3.78%
20 | O=C(O)CCCCC1CCSS1 (stereo not given) | 1.79%

Row | SMILES | activity change, negative = cytotoxicity
21 | C=CCSCC1Nc2cc(Cl)c(S(N)(=O)=O)cc2S(=O)(=O)N1 (stereo not given) | -18.8%
22 | OC[C@@H](O)[C@@H](O)[C@H](O)[C@H](O)CO | -12.6%
23 | Cc1cccc(C)c1NC(=O)CC12CCCN1CCC2 | 1.62%
24 | CC(=O)NCc1c(I)c(NC(C)=O)c(I)c(C(=O)O)c1I | 5.48%
25 | COc1cc(O)cc(O)c1 | -8.25%
26 | Cn1c([N+](=O)[O-])cnc1COC(N)=O | 8.63%
27 | CCCCCCCCCCCCCCCCN | 3.13%
28 | CC1CC(OC(=O)c2ccccc2O)CC(C)(C)C1 (stereo not given) | 0.97%
29 | NC(=O)c1ccc([N+](=O)[O-])cc1Cl | -3.5%
30 | COc1cc(C(=O)NCCCCCC(=O)O)cc(OC)c1OC | 3.49%
31 | CCOC(=O)c1cccnc1 | 0.786%
32 | O=C(NCCCN1CCOCC1)c1ccc(Cl)cc1 | 0.54%
33 | CC(=O)Nc1ccccc1 | 1.12%
34 | CC(CN(C)C)C(C)(O)Cc1ccc(Cl)cc1 (stereo not given) | -0.0603%
35 | CN1C[C@@H]2C[C@H]1CN2c1cc2c(cc1F)c(=O)c(C(=O)O)cn2C1CC1 | -3.84%
36 | O=C(O)c1cc(=O)c2ccccc2o1 | -26.6%
37 | CNCc1ccccc1 | 9.53%
38 | Nc1ncnc2c1ncn2[C@@H]1O[C@H](COP(=O)(O)O)[C@@H](O)[C@H]1O | -16.8%
39 | O=C(O)Cc1ccc(CCNS(=O)(=O)c2ccc(Cl)cc2)cc1 | -1.25%
40 | CCOC(=O)[C@H](CCc1ccccc1)N[C@@H](C)C(=O)N1CCC[C@H]1C(=O)O | 13.6%

Reference: PubChem BioAssay (NCATS)
